Many of the other results were omitted from the sample, so hits are more common in it than they were.
LmPK inh: qHTS Assay for Inhibitors of Leishmania Mexicana Pyruvate Kinase (LmPK); hit rate 0.37% among 290,000; Q27686; Potency, µM (doses to about 57.5 µM), for inactives: at the top dose activity change, negative = inhibition, most hits filed as inhibitors; purified LmPK, Kinase-Glo ATP luminescence, 1 h; note: potency is the fitted concentration of half-maximal effect; % is set by controls: 0 for no effect and ±100 for the full control effect
Target sequence (Q27686 whole entry, looked up): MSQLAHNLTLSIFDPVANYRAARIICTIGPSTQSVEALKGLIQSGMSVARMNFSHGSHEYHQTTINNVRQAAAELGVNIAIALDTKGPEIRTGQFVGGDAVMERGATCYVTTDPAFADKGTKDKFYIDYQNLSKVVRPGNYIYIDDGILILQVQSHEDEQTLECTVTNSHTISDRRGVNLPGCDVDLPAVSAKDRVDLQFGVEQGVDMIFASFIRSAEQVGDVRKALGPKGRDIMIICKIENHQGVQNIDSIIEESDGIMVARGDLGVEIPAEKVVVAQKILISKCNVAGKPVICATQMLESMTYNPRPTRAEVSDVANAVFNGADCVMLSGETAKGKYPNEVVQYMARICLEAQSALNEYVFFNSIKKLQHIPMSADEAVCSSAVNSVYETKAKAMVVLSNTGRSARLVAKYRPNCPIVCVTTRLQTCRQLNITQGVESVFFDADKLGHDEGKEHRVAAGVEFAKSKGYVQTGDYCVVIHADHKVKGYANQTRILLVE
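qHTS format; LmPK 0.1 nM; substrates PEP 0.5 mM and ADP 0.1 mM. One-hour room-temperature incubation, then coupled luciferase luminescence; 0.5 nM enzyme wells mark activation.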
Sm TGR inh: qHTS Assay for the Inhibitors of Schistosoma Mansoni Peroxiredoxins | purified TGR, DTNB reduction, TNB absorbance 405 nm | AID 485364, 2010 | hit rate 3% among 360,000 | Schistosoma mansoni thioredoxin glutathione reductase (TGR), Q962Y6 | Potency, µM (series often up to 114 µM), for the others: at the highest dose activity change, negative = inhibition, most hits filed as inhibitors; note: potency is the fitted concentration of half-maximal effect; % is set by controls: 0 for no effect and ±100 for the full control effect; nearly all actives have a fitted effect of over 60% in size
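Kinetic colorimetric format: TGR-catalysed, NADPH-driven DTNB reduction monitored via TNB absorbance. Enzyme dispensed at 20 nM; compound exposure 15 min at room temperature before reaction start.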
Shiga inhibitor: A qHTS for Small Molecule Inhibitors of Shiga Toxin. Vero cells, Shiga toxin protein synthesis inhibition reporter. inhibition, % at 38.7 µM. hit rate 9.2% among 290,000. AID 2315, 2010; in the data active = inhibition mostly above about 28%, no sharp cut-off; inactive = mostly below about 43%; note: 0% is about no effect
Giardia FBPA inh: qHTS Assay for Inhibitors of Fructose-1,6-bisphosphate Aldolase from Giardia Lamblia; purified Giardia FBPA; Potency, µM (top dose mostly 59.6 µM), without a hit: at the highest dose activity, negative = inhibition, usual class: inhibitors; hit rate 0.71% among 290,000; AID 2451, 2010; note: potency is the fitted concentration of half-maximal effect; % is set by controls: 0 for no effect and ±100 for the full control effect; nearly all actives have a fitted effect of over 55% in size
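Giardia FBPA (40 nM reagent) was preincubated 10 min at RT with compound (up to 57.5 uM final), then substrate plus GAPDH/TPI/NAD/arsenate coupling system with diaphorase/resazurin was added; resorufin fluorescence (525/598 nm) was read after 20 min.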
Tb PYK inh: qHTS of Trypanosoma Brucei Inhibitors. pyruvate kinase (Trypanosoma brucei), Q57TT1. TbPYK enzyme, Kinase-Glo Plus ATP luminescence, 45 min. hit rate 0.12% among 410,000. AID 624173, 2012. Potency, µM (top dose mostly 76.8 µM), inactives show at the highest dose activity, negative = inhibition, usual class: inhibitors; note: potency is the fitted concentration of half-maximal effect; % is set by controls: 0 for no effect and ±100 for the full control effect; nearly all actives have a fitted effect of over 50% in size
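Screened from lowest to highest concentration, compounds were pinned into TbPYK/substrate mixtures, and ADP (130 uM final) was added. Plates sat at room temperature for 45 min prior to Kinase-Glo Plus detection by luminescence.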
Cycloheximide cs: Cycloheximide Counterscreen for Small Molecule Inhibitors of Shiga Toxin. AID 2314, 2010. hit rate 12% among 300,000. cell reporter, cycloheximide protein synthesis inhibition counterscreen. max response, %; in the data active = max response mostly above about 13%, no sharp cut-off; inactive = mostly below about 14%; note: read at 38.3 µM for the half of the compounds with a filed dose; 0% is about no effect
* hit, by the source's call; ? = inconclusive; . = not tested or not shown; [ ] = remark or other dose. Unless noted, calls come from the whole dose curve; as a rule, active = well fitted curve in the direction sought with a large enough effect; inconclusive = small, poorly fitted or top-dose-only effect, or another doubt; inactive = no such curve, though single readings can be large; an effect the other way counts as inactive or inconclusive.

SMILES | LmPK inh | Sm TGR inh | Shiga inhibitor | Giardia FBPA inh | Tb PYK inh | Cycloheximide cs
CC(=O)[C@H]1CC[C@H]2[C@@H]3C=CC4=CC(=O)CC[C@@]4(C)[C@H]3CC[C@]12C | . | . | . | -1%[21.7 µM] | 2%[33.2 µM] | .
Nc1ccccc1SCc1ccccc1 | 9% | 0% | 89* | -11% | -5% | 72*
O=C(Nc1ccc2c(c1)OCCO2)C1CCN(C(=O)c2ccc(F)cc2)CC1 | 0% | 4% | 109* | -5% | 0% | 31*
Cc1ccc(NC(=O)COC(=O)c2ccccc2Cl)cc1S(=O)(=O)N(C)C | 15% | -4% | 71* | -8% | -5% | 32*
CCCNC(=O)COCc1cc(-c2ccc3c(c2)OCO3)on1 | 0% | 2% | 36* | -5% | 0% | 29*
Cc1ccccc1NC(=O)c1cccc(C(=O)Nc2ccccc2C)n1 | -1% | -40% | -10 | 3% | 1% | -1
Cn1ccnc1SCC(=O)c1cc2ccccc2o1 | -11% | -18% | 117* | -19% | -23% | 45*
CCn1c(SCC(N)=O)nnc1-c1ccc2[nH]c(C)c(C)c2c1 | 1% | -15% | -11 | -8% | -5% | -2
COc1cccc(N/C=C/c2onc(C)c2[N+](=O)[O-])c1 | 0% | -9% | 46 | 0% | -9% | 0
Cc1ccnc(NC(=O)CNC(=O)c2ccccc2Br)c1 | -16% | -1% | 54* | . | 4% | 52*
CCC(C)C(=O)N1CCCC(c2nc(-c3cccs3)no2)C1 (configuration not stated) | -2% | -3% | 101* | 4% | 0% | 31*
CN(Cc1ccccc1)c1nc2c(S(=O)(=O)c3ccccc3)nnn2c2ccsc12 | . | 10% | . | . | 2% | .
O=c1c2ccccc2nc(-c2ccccc2)n1-c1ccccc1 | -1% | 8% | -3 | 6% | 3% | 0
COc1cccc(C(=O)CSc2nnnn2C)c1 | -2% | 0% | 19 | -2% | 1% | -3
CCc1ccccc1NC(=S)N1N=CCC1c1ccccc1 (configuration not stated) | 2% | . | 55 | -15% | 0% | 17*
Cn1nccc1C(=O)Nc1ccn(C23CC4CC(CC(C4)C2)C3)n1 | 1% | -9% | 68* | 6% | 4% | 44*
CCOc1cccc(C2C(C#N)=C(N)Oc3cc(C)oc(=O)c32)c1OCC (configuration not stated) | 1% | 0% | -20 | 1% | -6% | -2
CC(Oc1ccc(Br)cc1)C(=O)Nc1ccc(S(=O)(=O)NC2=NCCCCC2)cc1 (configuration not stated) | . | . | . | . | 5% | .
CCOc1ccc(S(=O)(=O)NC2=NCCCCC2)cc1 | . | -17% | . | . | -7% | .
Cc1cccc(C)c1OCc1cc(C(=O)NCc2ccc(Cl)s2)no1 | -2% | -1% | 7 | -2% | 0% | 18*
CN1OC(COC(=O)c2ccccc2)CC1c1ccccc1 (configuration not stated) | 0% | 2% | 94* | 6% | -10% | 41*
COC(=O)Cn1c2ccccc2c2nc3ccccc3nc21 | -3% | -5% | 25 | 8% | -12% | 8
O=C(COc1ccc(F)cc1)Nc1nc2c(s1)CCCC2 | 5% | 9% | 70 | -10% | -1% | 38*
Cc1nn(C(=O)c2ccc(Cl)cc2)c(C)c1Sc1ccc(Cl)cc1 | . | -4% | . | . | -7% | .
COc1ccccc1NC(=O)CN1C(=O)NC2(CCCc3ccccc32)C1=O (configuration not stated) | . | 2% | . | . | 1% | .
CCOc1cc2[nH]c(=O)n(CCCCC(=O)N3CCN(c4ccccc4OC)CC3)c(=O)c2cc1OCC | . | 0% | . | . | 1% | .
Cc1ccccc1CNC(=O)CCc1ccccc1 | -1% | . | 35 | 4% | 6% | 18*

High-throughput results (PubChem BioAssay)
